Among the test systems are HCT-15 colon; HT29 colon; SNB-75 CNS; SNB-19 CNS; U251 CNS; PC-3 prostate; SK-MEL-5 melanoma; UACC-62 melanoma; LOX IMVI melanoma; SK-MEL-28 melanoma; SK-MEL-2 melanoma; EKVX NSCLC; SN12C renal; UO-31 renal; TK-10 renal; ACHN renal; CAKI-1 renal; A498 renal; CCRF-CEM leukemia; MOLT-4 leukemia.
Holding throughout (test): NCI-60 one-dose screen, 48 h (100 = growth as untreated, 0 = no growth, -100 = all killed)
Holding throughout (settings): 10 µM unless noted

About 83,000 compounds went through this panel and 20% of them were active in at least one assay; those are over-represented in the sample as a whole.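 Negative percent growth values reflect cell death: -40 means 40% of the cells present at the start died, and -100 means all died.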 Calls of active or inactive are those of the source. The calls were made as follows: active = growth percent below 10; inactive = the rest.

Regarding `O=C(Nc1ccc2ncsc2c1)c1csc(Nc2ccc3[nH]ncc3c2)n1`, the growth was 26% (inactive) in the test on HCT-15 colon; 19.4% (inactive) in the test on HT29 colon; 21.6% (inactive) in the test with SNB-75 CNS; 41.2% (inactive) in the test with SNB-19 CNS; 38.6% (inactive) with U251 CNS; 40.6% (inactive) in the test with PC-3 prostate. Besides, the growth in the test with SK-MEL-5 melanoma is 9.43% (active); in the test on UACC-62 melanoma, 22.7% (inactive); in the test with LOX IMVI melanoma it was 45% (inactive); in the test on SK-MEL-28 melanoma, 69.2% (inactive); in the test with SK-MEL-2 melanoma it was 50.6% (inactive); with EKVX NSCLC, 58.6% (inactive). In addition, the growth in the test on SN12C renal was 49.9% (inactive); with UO-31 renal, 50.3% (inactive); in the test with TK-10 renal, 55.2% (inactive); in the test with ACHN renal it was 50.5% (inactive); with CAKI-1 renal, 30.3% (inactive); with A498 renal it was 36.8% (inactive). The growth was 23% (inactive) in the test with CCRF-CEM leukemia and 49.8% (inactive) in the test on MOLT-4 leukemia.

Regarding `C=CCOc1ccc(/C=C2\SC(=S)N(CCc3ccc(O)cc3)C2=O)cc1`, the growth in the test on HCT-15 colon is 82.9% (inactive); with HT29 colon, 88.4% (inactive); in the test with SNB-75 CNS, 82% (inactive); in the test on SNB-19 CNS, 93.3% (inactive); in the test with U251 CNS, 86% (inactive); in the test on PC-3 prostate it was 90.4% (inactive). The growth was 94.4% (inactive) with SK-MEL-5 melanoma; 73.8% (inactive) with UACC-62 melanoma; -71.2% (active) in the test on LOX IMVI melanoma; 110% (inactive) with SK-MEL-28 melanoma; 106% (inactive) in the test on SK-MEL-2 melanoma; 91.4% (inactive) in the test on EKVX NSCLC. The growth was 84.4% (inactive) in the test on SN12C renal; 61.3% (inactive) in the test on UO-31 renal; 106% (inactive) in the test on TK-10 renal; 94% (inactive) in the test with ACHN renal; 71.2% (inactive) in the test on CAKI-1 renal; 65.6% (inactive) in the test with A498 renal. For the same compound, the growth was 5.72% (active) in the test with CCRF-CEM leukemia and 40.4% (inactive) in the test on MOLT-4 leukemia.

Turning to `CCCCCCCCCCCCC[C@H](O)C[C@H](O)[C@H](C)N`, the growth was 97.8% [1.25 µM] (inactive) with HCT-15 colon; 103% [1.25 µM] (inactive) in the test on HT29 colon; 129% [1.25 µM] (inactive) in the test with SNB-75 CNS; 104% [1.25 µM] (inactive) in the test on SNB-19 CNS; 85.2% [1.25 µM] (inactive) in the test on U251 CNS; 97% [1.25 µM] (inactive) in the test with PC-3 prostate. The growth in the test with SK-MEL-5 melanoma was 97.6% [1.25 µM] (inactive); with UACC-62 melanoma, 113% [1.25 µM] (inactive); in the test with LOX IMVI melanoma, 90.8% [1.25 µM] (inactive); in the test on SK-MEL-28 melanoma, 115% [1.25 µM] (inactive); in the test with SK-MEL-2 melanoma, 113% [1.25 µM] (inactive); in the test on EKVX NSCLC, 99.4% [1.25 µM] (inactive). Moreover, the growth is 105% [1.25 µM] (inactive) with SN12C renal; 112% [1.25 µM] (inactive) in the test with UO-31 renal; 137% [1.25 µM] (inactive) in the test on TK-10 renal; 102% [1.25 µM] (inactive) in the test on ACHN renal; 110% [1.25 µM] (inactive) with CAKI-1 renal; 93.7% [1.25 µM] (inactive) with A498 renal. In addition, the growth in the test with CCRF-CEM leukemia is 25% [1.25 µM] (inactive); with MOLT-4 leukemia, 51.7% [1.25 µM] (inactive).

Turning to `O=C1OCC2=C1C(c1cccc([N+](=O)[O-])c1)c1cc3c(cc1N2CCO)CCC3` (stereo not given), the growth was 9.41% (active) in the test with HCT-15 colon; 3.43% (active) in the test with HT29 colon; 41.9% (inactive) with SNB-75 CNS; 25% (inactive) with SNB-19 CNS; 13.8% (inactive) with U251 CNS; 21.7% (inactive) with PC-3 prostate. Moreover, the growth in the test on SK-MEL-5 melanoma is 1.24% (active); in the test on UACC-62 melanoma, 43.9% (inactive); in the test on LOX IMVI melanoma, 20.5% (inactive); in the test on SK-MEL-28 melanoma, 53.7% (inactive); with SK-MEL-2 melanoma it was 17.7% (inactive); in the test on EKVX NSCLC, 36.8% (inactive). The growth in the test on SN12C renal is 36.3% (inactive); in the test with UO-31 renal, 39% (inactive); with TK-10 renal, 60.1% (inactive); in the test with ACHN renal it was 27.5% (inactive); in the test with CAKI-1 renal it was 31% (inactive); in the test on A498 renal, -5.04% (active). Further, the growth is 7.25% (active) in the test with CCRF-CEM leukemia and 14% (inactive) in the test with MOLT-4 leukemia.

As to `CCOC(=O)c1ccc(Nc2ncnc3c2cnn3-c2cccc(F)c2)cc1`, the growth in the test on HCT-15 colon was 102% (inactive); in the test on HT29 colon, 103% (inactive); in the test with SNB-75 CNS, 82.1% (inactive); in the test with SNB-19 CNS, 96.9% (inactive); with U251 CNS, 98% (inactive); in the test with PC-3 prostate it was 97.3% (inactive). Besides, the growth was 101% (inactive) with SK-MEL-5 melanoma; 92.6% (inactive) in the test on UACC-62 melanoma; 93.2% (inactive) in the test on LOX IMVI melanoma; 110% (inactive) with SK-MEL-28 melanoma; 114% (inactive) with SK-MEL-2 melanoma; 97.5% (inactive) in the test on EKVX NSCLC. Moreover, the growth in the test with SN12C renal was 95% (inactive); in the test with UO-31 renal, 72.1% (inactive); with TK-10 renal it was 115% (inactive); with ACHN renal it was 96.5% (inactive); with CAKI-1 renal it was 84.8% (inactive); with A498 renal it was 99% (inactive). The growth in the test with CCRF-CEM leukemia was 95.6% (inactive); in the test on MOLT-4 leukemia, 99.2% (inactive).

Consider `C=C(C)[C@@H]1CC[C@]2(C)[C@H](CC(=O)N[C@H]3[C@@H]4C[C@](C)(C(=O)OC)CC[C@]4(C)CC[C@]32C)[C@@]1(C)CCC#N`, for which the growth is 68.6% (inactive) in the test with HCT-15 colon; 70.9% (inactive) in the test with HT29 colon; 96.5% (inactive) with SNB-75 CNS; 89% (inactive) in the test with SNB-19 CNS; 79.9% (inactive) in the test on U251 CNS; 42.9% (inactive) in the test with PC-3 prostate. Also, the growth in the test on SK-MEL-5 melanoma was 49.7% (inactive); in the test on UACC-62 melanoma it was 68.3% (inactive); in the test on LOX IMVI melanoma it was 96.9% (inactive); with SK-MEL-28 melanoma, 104% (inactive); with SK-MEL-2 melanoma, 95.3% (inactive); in the test on EKVX NSCLC, 93.2% (inactive). Moreover, the growth is 79.4% (inactive) with SN12C renal; 75.7% (inactive) in the test on UO-31 renal; 104% (inactive) in the test on TK-10 renal; 88% (inactive) with ACHN renal; 79.2% (inactive) in the test on CAKI-1 renal; 101% (inactive) in the test on A498 renal. For the same compound, the growth in the test on CCRF-CEM leukemia was 75.1% (inactive); in the test on MOLT-4 leukemia, 42.7% (inactive).

The values are drawn from PubChem BioAssay (NCI).
